# Measured potencies and affinities stand elsewhere. Calls of active or inactive are those of the source.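 How the source made its calls: active means signal falls, with fitted half-maximal concentration at most twice the top valid dose tested; inconclusive means flat curve with partial signal loss, or poor curve fit; inactive means the rest, including signal rising instead.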
# Molecular target: DNA repair and recombination protein RAD54-like (Homo sapiens) (UniProt Q92698)
# Assay: RAD54 Holliday junction migration blockers – biochemical, fluorescence, cherry-picked samples, dose series, confirmation (AID 651657)
# Conditions: RAD54 branch migration, FAM/BHQ fluorescence, 60 min; series mostly up to 50 µM
# DNA repair and recombination protein RAD54-like (Homo sapiens), sequence (Q92698 whole entry, looked up): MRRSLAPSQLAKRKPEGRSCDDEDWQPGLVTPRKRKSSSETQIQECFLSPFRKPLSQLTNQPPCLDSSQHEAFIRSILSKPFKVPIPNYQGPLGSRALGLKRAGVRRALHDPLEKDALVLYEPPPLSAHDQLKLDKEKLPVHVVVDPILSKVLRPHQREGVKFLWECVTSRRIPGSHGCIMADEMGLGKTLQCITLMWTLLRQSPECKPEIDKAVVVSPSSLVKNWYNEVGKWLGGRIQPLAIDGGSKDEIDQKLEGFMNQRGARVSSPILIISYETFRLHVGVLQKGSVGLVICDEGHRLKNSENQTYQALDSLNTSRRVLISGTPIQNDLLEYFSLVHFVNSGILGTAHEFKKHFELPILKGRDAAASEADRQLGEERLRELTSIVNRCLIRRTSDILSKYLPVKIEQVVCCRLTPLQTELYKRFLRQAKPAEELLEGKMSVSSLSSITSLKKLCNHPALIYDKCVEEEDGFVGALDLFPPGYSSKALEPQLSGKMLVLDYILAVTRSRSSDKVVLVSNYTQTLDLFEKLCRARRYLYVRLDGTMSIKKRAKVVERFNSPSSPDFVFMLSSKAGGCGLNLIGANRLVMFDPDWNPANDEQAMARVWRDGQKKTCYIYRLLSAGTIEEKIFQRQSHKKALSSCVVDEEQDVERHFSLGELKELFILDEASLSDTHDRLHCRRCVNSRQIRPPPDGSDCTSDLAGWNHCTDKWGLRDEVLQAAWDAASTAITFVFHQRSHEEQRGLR
row,SMILES,outcome
1,Nc1ccc(CCN2CCCC2)cc1,inactive
2,CCN1CCN(c2ccc(N)c(C)c2)CC1,inactive
3,Nc1ccnn1C1CCNCC1,inactive

# Reference: PubChem BioAssay AID651657 (Broad Institute, 2012)
